This is a sample that favours compounds with a hit; in the whole collection about 0.47% have one here.
UDG counter = blocks uracil-DNA glycosylase in AID counter-screen; Potency, µM (highest dose often 115 µM), for the others: at the top dose activity change, negative = inhibition, actives largely listed as inhibitors; AID 1347430; 91,000 tested, 0.14% active; FRET deamination/UDG coupled assay, UDG read, 4 h; also: nearly all actives have a fitted effect of over 65% in size
AID inhibitor = inhibitors of human activation induced cytidine deaminase | Q9GZX7 | AID deamination FRET fluorescence, UDG-coupled, 4 h | Potency, µM (doses to about 115 µM), most hits filed as inhibitors | 91,000 tested, 0.32% active | AID 1347428; also: nearly all actives have a fitted effect of over 25% in size
Target sequence (Q9GZX7 whole entry, looked up): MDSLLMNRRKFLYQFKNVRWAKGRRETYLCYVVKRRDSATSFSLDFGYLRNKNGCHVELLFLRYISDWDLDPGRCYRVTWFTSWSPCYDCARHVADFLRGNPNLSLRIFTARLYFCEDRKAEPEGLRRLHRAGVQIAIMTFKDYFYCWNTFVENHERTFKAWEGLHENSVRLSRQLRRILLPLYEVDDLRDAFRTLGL
* hit, by the source's call; i = inactive; ? = inconclusive; [ ] = remark or other dose. Calls follow the shape of the dose curve; as a rule, active = well fitted curve in the direction sought with a large enough effect; inconclusive = small, poorly fitted or top-dose-only effect, or another doubt; inactive = no such curve, though single readings can be large; an effect the other way counts as inactive or inconclusive. % is scaled to controls: 0 for no effect and ±100 for the full control effect; potency is read from the fitted curve at half-maximal effect.

SMILES	UDG counter	AID inhibitor
CCOC(=O)c1ccc(NC(=O)CC2Nc3cccc4cccc(c34)NC2=O)cc1 (stereo not given)	-3.6%	?
COCCCNC(=O)c1cc2c(-c3cccc(OC)c3)nn(C)c2s1	-25.9%	i
CC(C)C(CNC(=O)Cc1n[nH]c(=O)c2ccccc12)N1CCOCC1 (stereo not given)	0.8%	i
Cc1ccc(C)c(N2CCN(CCCNC(=O)c3cnn(-c4ccc(F)cc4)c3C3CCN(C(=O)OC(C)(C)C)CC3)CC2)c1	-28.3%	28.2µM*
COc1ccc(-c2nn(-c3ccccc3)cc2C2NC(=O)NC(C)=C2C(=O)OC(C)C)cc1OC (stereo not given)	-7.0%	?
CC(=O)c1ccc(NC(=O)CC2Nc3cccc4cccc(c34)NC2=O)cc1 (stereo not given)	?	79.4µM*
CN1CCN(c2ccc(NC(=O)c3cccc(S(=O)(=O)NCc4ccco4)c3)cc2)CC1	-5.1%	i
CCOc1ccccc1NC(=O)C(C)Sc1nc(-c2ccccc2)c(C#N)c(=O)[nH]1 (stereo not given)	7.3%	35.5µM*
COC(=O)[C@H](CC(C)C)NC(=O)N1CCc2[nH]cnc2C1c1ccc(OC)cc1F (stereo not given in full)	-4.9%	i
CCC1CCc2sc(C(=O)NC(C)C)cc2C1 (stereo not given)	-5.2%	i
CC(=O)[C@]1(O)Cc2c(O)c3c(c(O)c2[C@@H](O[C@H]2C[C@H](N)[C@H](O)[C@H](C)O2)C1)C(=O)c1ccccc1C3=O	61.9%	11.2µM*
COc1c(Cl)cc(C(=O)N(Cc2ccc(C)o2)C2CCS(=O)(=O)C2)cc1Cl (stereo not given)	89.1µM*	i
COc1ccc(CNC(=O)C(=O)NCC(c2ccc3c(c2)OCO3)N2CCOCC2)cc1 (stereo not given)	1.2%[57.5 µM]	i
CCOc1ccccc1NC(=O)CSc1nc2ccccc2nc1N1CCOCC1	?	22.4µM*
O=c1[nH]nc(-c2ccc(N3CCCCC3)c([N+](=O)[O-])c2)c2ccccc12	-0.7%	i
CC(=O)c1ccc(SCC(=O)N(C2CCCC2)C2CCCC2)c(F)c1	-4.3%	i
Cc1ccc(N2CCN(C(=O)c3c4c(nc5ccccc35)C(=O)N(C3CCCCC3)C4)CC2)c(C)c1	2.2%	?
CCc1ccc(NS(=O)(=O)c2cc(-c3cnc(C4CC4)o3)ccc2C)cc1	-8.9%	i
CCc1nn2c(=O)cc(COC(=O)c3ccc(NC(=O)C4CCCCC4)cc3)nc2s1	1.5%	i
CCN1CCN(CCCNC(=O)c2cnn(-c3ccc(C)cc3)c2C2CCN(C(=O)OC(C)(C)C)CC2)CC1	9.6%	i
Cc1ccc(C2=NC(c3ccccc3)=Nc3ccc(Cl)cc3N2)cc1	?	i
CN(CC(=O)Nc1ccc(Oc2ccccc2)cc1)C1=NS(=O)(=O)c2ccccc21	6.2%	i
CCNC(=O)N(Cc1nc(-c2ccc(C)cc2)no1)C1CCCCC1	-8.0%	i
CCCCN(C)c1ccc(-c2n[nH]c(=O)c3ccccc23)cc1[N+](=O)[O-]	89.1µM*	i
CNS(=O)(=O)c1ccc(C(=O)NCC2(c3ccccc3)CC2)cc1	-6.7%	i
SMILES	UDG counter	AID inhibitor
Cc1ccc(-n2c(SCC(N)=O)nc3c(c2=O)C2(CCCC2)Cc2ccccc2-3)cc1	79.4µM*	i
CCc1ccc(NC(=O)c2sc3ncnc(N(C)C4CCCCC4)c3c2C)cc1	79.4µM*	i
Cc1noc(CSc2ccc(C(=O)N3CCc4ccccc43)cc2)n1	-9.9%	i
CC(C)CCNC(=O)CSCc1coc(-c2ccc(Cl)cc2)n1	-15.8%	i
Cc1ccc(-c2nc(-c3nc(-c4cccs4)cs3)sc2C)cc1C	-9.5%	i
CCOc1ccc(CCNC(=O)c2cc3c(-c4ccc(OC)c(OC)c4)nn(C)c3s2)cc1OCC	79.4µM*	?
Cc1ccc(CC(=O)N(Cc2nc(-c3ccccc3)no2)C2CCCCC2)cc1	79.4µM*	i
O=C(c1ccc2c(Cl)c3c(nc2c1)CCCC3)N1CCN(c2cccc(Cl)c2)CC1	-14.1%	14.1µM*
Cc1nc2c(C(=O)NCCc3ccccc3)c[nH]n2c(=O)c1Cc1ccc(F)cc1Cl	-7.3%	i
Cc1cccn2c(=O)c3cc(C(=O)N(Cc4ccccc4)C(C)C)sc3nc12	0.0%	79.4µM*
COc1ccc(-c2c(NC(=O)c3cccs3)n(C)c3ccccc3c2=O)cc1OC	-4.4%	i
Cc1ccc(CN(C(=O)COc2ccc(Cl)cc2Cl)C2CCS(=O)(=O)C2)o1 (stereo not given)	-11.9%	i
O=C1c2ccccc2C(=O)C1(c1ccccc1)N1CCN(c2cccc(C(F)(F)F)c2)CC1	-14.1%	25.1µM*
Cc1cccc(N2CCN(C(=O)c3cc4c(=O)n(C)c5ccccc5c4s3)CC2C)c1 (stereo not given)	-10.1%	i
Cc1cccc(-c2cc(C(=O)O)c3ccc(C)c(C)c3n2)c1	2.8%	i
Cc1nc(-c2ccc(F)cc2)sc1CCNC(=O)c1cccs1	79.4µM*	?

Screens from PubChem.
